# Sampled rows, rich in hits. Any-hit rate of the full collection: about 0.97%.
# CtBP-E1A blk: blocks the CtBP interaction with E1A | AlphaScreen GST-E1A/His-CtBP binding, 1536-well; active compounds read low | activity change, % (test concentration not listed) | hit rate 0.49% among 340,000 | AID 651724
#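 AlphaScreen with 125 nM GST-E1A and 125 nM His-CtBP (5X stocks) in Tris pH 8.0, 300 mM NaCl, BSA, Tween 20, TCEP. Compounds preincubated 2 h at 37 deg C, then glutathione donor/nickel acceptor beads added for 1 h at 37 deg C in dark.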
# CCT chaperon mod: changes cytosolic chaperonin activity. purified chaperonin ATPase assay, HTRF ADP detection, 30 min. activity change, % (test concentration not listed), hits read low. hit rate 0.3% among 360,000. AID 651819; in the data active = activity change below about -30%
#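 TRiC (40 or 20 nM final, by batch activity) in 30 mM Tris pH 7.4, 100 mM KCl, 5 mM MgCl2, 1 mM DTT was treated with compound at 76 uM single dose, then 10 uM ATP, 30 min at 37 °C. ADP was read by HTRF Transcreener.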
# Six1-Eya2 inh: blocks human Six1 binding to Eya2 | Q15475+O00167 | AlphaScreen GST-Six1/His-Eya2 binding, biochemical; active compounds read low | activity change, % (no concentration beside the values) | hit rate 0.56% among 360,000 | AID 651725
# Target sequence (O00167 whole entry, looked up): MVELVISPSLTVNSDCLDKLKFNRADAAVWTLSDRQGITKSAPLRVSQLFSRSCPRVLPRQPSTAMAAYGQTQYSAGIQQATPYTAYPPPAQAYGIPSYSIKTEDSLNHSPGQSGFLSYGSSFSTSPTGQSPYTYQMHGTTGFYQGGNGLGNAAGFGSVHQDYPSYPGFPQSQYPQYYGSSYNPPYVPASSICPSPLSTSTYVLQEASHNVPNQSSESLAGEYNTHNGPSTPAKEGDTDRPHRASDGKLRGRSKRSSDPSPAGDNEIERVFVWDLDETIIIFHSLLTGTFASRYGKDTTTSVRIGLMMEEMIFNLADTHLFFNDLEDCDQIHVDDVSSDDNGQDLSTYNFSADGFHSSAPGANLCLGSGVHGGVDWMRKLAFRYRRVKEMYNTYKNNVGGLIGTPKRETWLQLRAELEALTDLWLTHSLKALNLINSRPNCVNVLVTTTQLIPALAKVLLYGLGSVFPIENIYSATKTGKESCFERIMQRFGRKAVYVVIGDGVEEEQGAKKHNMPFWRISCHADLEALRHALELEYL
# Target sequence (Q15475 whole entry, looked up): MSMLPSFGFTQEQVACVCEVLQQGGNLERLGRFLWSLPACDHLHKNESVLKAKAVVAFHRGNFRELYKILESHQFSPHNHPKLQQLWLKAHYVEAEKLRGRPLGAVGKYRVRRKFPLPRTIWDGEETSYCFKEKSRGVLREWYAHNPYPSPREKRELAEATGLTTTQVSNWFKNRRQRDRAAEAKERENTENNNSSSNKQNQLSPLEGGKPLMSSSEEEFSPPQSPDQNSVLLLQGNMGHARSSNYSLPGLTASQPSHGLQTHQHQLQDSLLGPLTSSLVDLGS
#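 Six1/Eya2 binding was read as AlphaScreen signal after compounds were pinned into GST-Six1 plus His-tagged Eya2 (5X stock 250/500 nM) in pH 8.0 Tris/NaCl/TCEP buffer, beads added, then incubated 1 h, 37 C, dark.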
# PI4K2A inh: blocks human PI4K2A kinase activity; Q9BTU6; purified PI4K2A, ADP-Glo luminescence, 1 h; active compounds read low; activity change, negative = inhibition, % at 76.9 µM; hit rate 0.13% among 420,000; in the data active = activity change below about -50%; inconclusive = mostly about -30% to -49%;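 also: -100% = wells without enzyme as full effect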
#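 ADP-Glo luminescence measured ADP generated by PI4K2A enzyme (4 ug/mL before mixing) with 1.2 mM PI substrate (pre-mix) and 300 microM ATP (pre-mix). Tris pH7.5 buffer with MgCl2, Triton X-100; 1 h reaction at ambient temperature.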
# Eya2 phos inh: blocks the phosphatase activity of human Eya2; O00167; recombinant Eya2, OMFP fluorescence dephosphorylation (OMFP is methylfluorescein phosphate); Potency, µM (highest dose often 76.9 µM), for the others: at the top dose activity, negative = inhibition, actives largely listed as inhibitors; hit rate 0.006% among 330,000; AID 488837; active = well fitted inhibition curve with a large enough effect; inconclusive = small, poorly fitted or top-dose-only effect, or effect the other way; also: potency is read from the fitted curve at half-maximal effect
#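 Eya2 (0.2 uM) preincubated 10 min at ambient with compound, then OMFP substrate added at 50 uM; 10 min reaction in 50 mM HEPES pH 7.5, 50 mM NaCl, 5 uM MgCl2, 0.05% BSA, 1 mM DTT. Fluorescence read at Ex 485/Em 525 nm.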
# * = called active by the depositor; ? = inconclusive; / = no result given. Rule as the data show it, unless noted: active = activity change below about -65%; inconclusive = mostly about -30% to -63%; inactive = weaker than that. Unless noted, % is scaled to controls: 0 for no effect and ±100 for the full control effect.
SMILES,CtBP-E1A blk,CCT chaperon mod,Six1-Eya2 inh,PI4K2A inh,Eya2 phos inh
CCc1ccc(S(=O)(=O)/N=C2/C=C(Sc3ncn[nH]3)C(=O)c3ccccc32)cc1,0,1,-11,-56*,-6%
CC(=O)NC1C(=O)N(CCN2CCOCC2)c2ccc(C)cc21 (configuration not stated),/,-1,-23,-7,-5%
COc1cc(-c2nc3c[n+](CC(=O)c4ccccc4)ccc3n2C)cc(OC)c1OC,17,1,0,-5,0%
CCOc1ccc(/C=C/c2nc(C#N)c(NCCc3ccccc3)o2)cc1,/,/,/,-5,/
COc1ccc(C)cc1S(=O)(=O)N(CC(=O)NC1CCCC1)c1ccc(F)cc1,-6,-1,24,-5,-2%
Cc1ccc(C(=O)Nc2nc(-c3ccccn3)cs2)o1,?,4,-93*,-14,?
O=c1[nH]c2ccccc2c2nc(-c3cccc(S(=O)(=O)N4CCCC4)c3)nn12,-81*,1,-85*,-2,-13%
N#Cc1c(NC(=O)C2CC(c3ccccc3Cl)=NO2)sc2c1CCC2 (configuration not stated),-17,-92*,-1,-3,0%
CC1CC(C)CN(CCCNS(=O)(=O)c2cc3c(cc2Br)CCN3C(=O)C2CC2)C1 (configuration not stated),/,/,/,-3,/
O=C(Nc1ccccc1)C1=C(c2ccccc2)S(=O)(=O)CCS1(=O)=O,-1,-55*,?,?,15%
COc1ccccc1N=Cc1c(C)[nH]n(-c2ccc(C)cc2C)c1=O,2,-1,-22,3,4%
O=C(N=Nc1c(O)[nH]c2ccccc12)c1cccs1,?,2,-20,-6,-4%
CCCCN(C)C(=O)c1cc2cc3ccc(OC)cc3nc2s1,0,-1,-1,-55*,5%
O=C(CC1C(=O)NCCN1C/C=C/c1ccccc1)NCCc1cnccn1 (configuration not stated),-2,-2,3,7,-2%
O=C(NCc1ccc(C(=O)N2CCOCC2)cc1)c1cccc(Br)c1,/,/,/,-4,/
O=C1C(Nc2ccc(O)cc2)=C/C(=N/S(=O)(=O)c2cccs2)c2ccccc21,?,1,-77*,?,-8%
CCOC(=O)Cn1cccc1-c1nc(-c2ccc(OC)cc2)c(-c2ccc(OC)cc2)s1,/,/,/,3,/
Cc1cc(-c2n[nH]c(=S)n2/N=C/c2cc([N+](=O)[O-])ccc2Cl)n[nH]1,-81*,-1,-80*,6,-4%
Cc1cn(C2OC(COC(=O)c3ccccc3)C(O)C2O)c(=O)[nH]c1=O (configuration not stated),-8,-32*,-9,-6,26%
O=C(Oc1c(CN2CCOCC2)cc(Cl)c2cccnc12)c1ccccc1,-78*,1,?,-8,10%
COc1ccc(CCn2c(N)c(S(=O)(=O)c3cccs3)c3nc4ccccc4nc32)cc1OC,8,2,-67*,1,16%
CSCCC(NC(=O)/C(=C\c1ccco1)NC(=O)c1ccco1)C(=O)O (configuration not stated),7,1,7,-8,12%
Nc1[nH]c(=O)nc(Nc2ccccc2)c1N=O,-66*,2,?,-3,/
CCn1cc(S(=O)(=O)c2ccccc2)c(=O)c2cc(F)c(N3CCCCCC3)cc21,/,/,/,-1,/
NC(=O)CC[C@@H]1NC(=O)[C@H](Cc2ccccc2)NC(=O)[C@H](Cc2ccc(O)cc2)NC(=O)CCSSC[C@@H](C(=O)N2CCC[C@H]2C(=O)N[C@@H](CCCN=C(N)N)C(=O)NCC(N)=O)NC(=O)[C@H](CC(N)=O)NC1=O,/,/,/,6,/
SMILES,CtBP-E1A blk,CCT chaperon mod,Six1-Eya2 inh,PI4K2A inh,Eya2 phos inh
COc1ccc(S(=O)(=O)N(CC(=O)NC(C)C)Cc2ccccc2)cc1,4,0,3,-1,-22%
Oc1ccc(CNc2ccc(C(F)(F)F)cc2F)c2cccnc12,/,/,/,-1,/
COc1ccc(C(=O)Nc2ccc(-c3cn4ccsc4n3)cc2)cc1S(=O)(=O)N1CCOCC1,-73*,-2,-77*,-1,-1%
c1ccc(C2=NNC(c3ccccn3)=NN2)nc1,-80*,-6,-71*,-5,6%
Cc1ccc(Nc2nccc(N(C)c3ccc4c(C)n(C)nc4c3)n2)cc1S(N)(=O)=O,/,/,/,-14,/
CN(Cc1ccco1)S(=O)(=O)c1ccc2c(c1)CCN2C(=O)CC(C)(C)C,/,/,/,-5,/
CCc1ccc(NC(=O)CCCc2nc(-c3ccco3)no2)cc1,/,/,/,-3,/
CCCC1CCC2(CC1)CCC2OC(=S)NCc1cccc(OC)c1 (configuration not stated),/,/,/,-3,/
Nc1nc(=O)n([C@@H]2O[C@H](CO)[C@@H](O)[C@@H]2F)cc1I,/,/,/,-1,/
